VACV E9 pol inh: vaccinia E9 polymerase processive synthesis inhibitors, primary screen, biochemical, absorbance; Vaccinia virus DNA polymerase (E9) processive complex; in vitro processive DNA synthesis, absorbance read-out; hits give low values; normalized absorbance, % (no concentration beside the values); hit rate 0.94% among 46,000; in the data active means normalized absorbance mostly below about 85%, no sharp cut-off; inactive means mostly above about 86%
* hit, by the source's call; ! = not confirmed by another sample. The entries come from a sample that favours hits as a whole.

`COc1cccc(CNC(=O)c2ccc(Nc3nc4ccccc4n4nnnc34)cc2)c1` gave VACV E9 pol inh 104.
For CCCNC(=O)c1cnc(N2CCCC2)nc1 the results were VACV E9 pol inh 90.
CCC1CCCCN1CCCNC(=O)c1cc2c(s1)CSC2 (centres undefined) was read as VACV E9 pol inh 102.
Screening COc1ccc(/C=[N+](/C)[O-])cc1 returned VACV E9 pol inh 106.
For COC(=O)CSc1cc(Cl)nc2ccc(C)cc12 the results were VACV E9 pol inh 82.
For Cc1ccc(N=C2NC(=O)C(Cc3cccc(C(F)(F)F)c3)S2)cc1 (centres undefined) the results were VACV E9 pol inh 100.
`CCc1nc(SC/C=C/c2ccccc2)c(C#N)cc1C` gave VACV E9 pol inh 100.
`CCOc1ccc(-c2c(C#N)c(N)nc(SCC#N)c2C#N)cc1` gave VACV E9 pol inh 101.
For CN1C=C/C(=C\c2cc[n+](C)c3ccccc23)c2ccccc21 the results were VACV E9 pol inh 84*.
Screening O=C1c2ccccc2-c2onc3c(Br)cc(NCc4ccccc4)c1c23 returned VACV E9 pol inh 99.
For CN(C(=O)c1ccc2c(=O)n3c(nc2c1)CCCCC3)C1CCCCC1 the results were VACV E9 pol inh 67*.
For O=C1c2ccccc2NC(c2cccc(O)c2)N1O (centres undefined) the results were VACV E9 pol inh 96.
CN(C)CCc1cc2c(c3c1ccc1ccccc13)OCO2 was read as VACV E9 pol inh 11*.
CSCCC(C(=O)O)N1C(=O)/C(=C/c2ccc(O)cc2)SC1=S (centres undefined) was read as VACV E9 pol inh 98.
`O=C1NC(=O)C(Cc2ccccc2)S1` (centres undefined) gave VACV E9 pol inh 79*.
Screening CCN(Cc1ccccc1)c1ccc(/C=N/n2cnnc2)cc1 returned VACV E9 pol inh 104.
For O=C(Nc1nc2c(Cl)cccc2s1)C1CC1 the results were VACV E9 pol inh 101.
Screening Clc1ccc2oc(-c3ccccc3)cc(=NCCCN3CCOCC3)c2c1 returned VACV E9 pol inh 44*.
Screening COc1cc2c(cc1N=Cc1cccnc1)oc1ccccc12 returned VACV E9 pol inh 96.
Nc1c(C(=O)Nc2ccccc2)sc2nc3c(cc12)C(=O)CCC3 was read as VACV E9 pol inh 99.
For O=C(CNC(=O)c1ccc(Cl)cc1)c1ccc(Cl)cc1 the results were VACV E9 pol inh 103.
Screening CCN1CCN(C(c2cccs2)C(C)NC(=O)c2ccc(N(C)C)cc2)CC1 (centres undefined) returned VACV E9 pol inh 100.
CN1C(=O)c2ccccc2Sc2ccc(C(=O)O)cc21 was read as VACV E9 pol inh 97.
`CC1(C)CN(c2ccc(C(F)(F)F)cc2)C1=O` gave VACV E9 pol inh 106.
Screening CSc1nc2ccc3nc(NC(=O)c4ccccc4Cl)sc3c2s1 returned VACV E9 pol inh 100.
Screening CC1CCN(C(=O)COC(=O)COc2ccc(Cl)cc2)CC1 returned VACV E9 pol inh 108.
`CCOC(=O)c1c(-c2ccccc2)csc1NC(=O)C(C)(C)C` gave VACV E9 pol inh 93.
`Nc1nn2cc(-c3ccc(Cl)s3)nc2c2ccccc12` gave VACV E9 pol inh 100.
For C[n+]1ccc(/C=C/c2ccccc2F)c2ccccc21 the results were VACV E9 pol inh 100.
CN(C)Cc1c2ccccc2cc2ccccc12 was read as VACV E9 pol inh 47*.
`CC(C)C1Cc2c(sc3nc(SCc4ccc(Cl)c(Cl)c4)nc(N)c23)CO1` (centres undefined) gave VACV E9 pol inh 100.
Screening CC(C)(C)NC(=O)N1CCN(c2nc(-c3ccccc3)ns2)CC1 returned VACV E9 pol inh 66*.
Screening NC(=N/c1nc2ccccc2o1)/N=C/c1c(O)[nH]c(=O)[nH]c1=O returned VACV E9 pol inh 100.
`CCC(=O)c1cc(Cl)cc(Cl)c1O` gave VACV E9 pol inh 97.
CC(C)(CC(=O)Nc1ccc(F)cc1)Sc1ccc(Cl)cc1 was read as VACV E9 pol inh 104.
For COc1ccc(CNc2ncn[nH]2)cc1OC the results were VACV E9 pol inh 82*.
For O=C(Nc1ccc(-c2csc(-c3ccccc3)n2)cc1)c1cccs1 the results were VACV E9 pol inh 99.
Screening COc1ccc(-c2nc(SCC(=O)NC3CCCC3)c(-c3ccc(C)cc3)[nH]2)cc1 returned VACV E9 pol inh 98.
For O=C1c2cccnc2C(=O)N1Cc1ccc(S(=O)(=O)NCc2ccccc2)cc1 the results were VACV E9 pol inh 94.
`O=C(c1ccccc1)c1ccc(CBr)cc1` gave VACV E9 pol inh 96.
Screening CC1Cc2ccccc2N1C(=O)C1CCCCN1S(=O)(=O)c1ccc(Cl)cc1 (centres undefined) returned VACV E9 pol inh 97.
CC1CCCCN1CCCNC(=O)c1cc2c(s1)-c1ccc(Cl)cc1SC2 (centres undefined) was read as VACV E9 pol inh 69*.
Screening COc1ccc2c(OC)ccc3c2c1C=CC3=O returned VACV E9 pol inh 56*.
Screening CN1CCN(c2cc(-c3ccncc3)nc3ccccc23)CC1 returned VACV E9 pol inh 83.

Screens (PubChem BioAssay)
